High-throughput results (PubChem BioAssay)
GPT2 inh = blocks human glutamate pyruvate transaminase 2. Recombinant GPT2, coupled pyruvate oxidase/HRP Amplex Red fluorescence. Potency, µM (series often up to 57.7 µM), for the others: at the top dose activity change, negative = inhibition, actives largely listed as inhibitors. 0.25% of 100,000 active; note: nearly all actives have a fitted effect of over 60% in size
Target sequence (Q8TD30 whole entry, looked up): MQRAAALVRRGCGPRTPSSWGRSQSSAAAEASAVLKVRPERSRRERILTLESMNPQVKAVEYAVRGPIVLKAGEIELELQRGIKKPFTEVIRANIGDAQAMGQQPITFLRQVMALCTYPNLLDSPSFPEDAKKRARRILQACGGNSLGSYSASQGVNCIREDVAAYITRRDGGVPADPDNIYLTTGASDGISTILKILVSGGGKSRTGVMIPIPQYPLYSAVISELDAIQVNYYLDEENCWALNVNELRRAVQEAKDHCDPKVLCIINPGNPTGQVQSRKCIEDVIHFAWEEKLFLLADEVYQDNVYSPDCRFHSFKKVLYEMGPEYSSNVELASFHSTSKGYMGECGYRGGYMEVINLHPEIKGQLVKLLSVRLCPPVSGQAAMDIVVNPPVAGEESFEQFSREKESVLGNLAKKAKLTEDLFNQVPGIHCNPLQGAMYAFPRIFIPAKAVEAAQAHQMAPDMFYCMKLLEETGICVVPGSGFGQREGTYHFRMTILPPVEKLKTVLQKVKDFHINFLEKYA
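GPT2 10ng/uL, a-KG 250uM, L-Ala 2mM, HEPES pH7.5 + 0.0001% Tween; 30 min RT. Then Amplex mix (PO/HRP/ThPP), 30 min RT dark, fluorescence. AOA 50uM used as positive control.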
FLuc inh = inhibitors of firefly (Photinus pyralis) luciferase. purified P. pyralis luciferase, luminescence, biochemical. Potency, µM (highest dose often 115 µM), usual class: inhibitors. 2.5% of 76,000 active; note: nearly all actives have a fitted effect of over 65% in size
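Inhibitors were tested against purified firefly luciferase in a biochemical, low-substrate format (both substrates at 10uM) and luminescence measured with a CCD imager.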
NIH3T3 tox = cytotoxic compounds in NIH 3T3 cells; AID 1345082; 4.3% of 94,000 active; NIH 3T3 viability, CellTiter-Glo ATP luminescence, 48-72 h; Potency, µM (top dose mostly 96.7 µM), without a hit: top-dose activity change, negative = cytotoxicity, actives largely listed as inhibitors; note: nearly all actives have a fitted effect of over 55% in size
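Viability of NIH 3T3 cells after 48 or 72 hr compound treatment at 37 °C was assessed by CellTiter-Glo, with luminescence imaged following a 10 min room-temperature step.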
HEK cytotox = cytotoxic compounds in HEK 293 cells | 6.6% of 94,000 active | Potency, µM (doses to about 115 µM), inactives show at the highest dose activity change, negative = cytotoxicity, most hits filed as inhibitors | HEK 293 viability, ATP luminescence (CellTiter-Glo), 48-72 h | AID 1345083; note: nearly all actives have a fitted effect of over 60% in size
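Read-out: CellTiter-Glo ATP luminescence. Cells: HEK 293, 250 cells/well. Exposure: 48 or 72 hr, 37 degree Celsius.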
hNpr1 antagonist = human Npr1 receptor antagonism; HEK293 hNpr1 GloSensor cGMP, ANP-stimulated luminescence; 1.6% of 76,000 active; P16066; Potency, µM (highest dose often 46.3 µM), for the others: at the highest dose activity change, negative = inhibition, usual class: inhibitors; calls by dose curve; note: nearly all actives have a fitted effect of over 60% in size
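Compound pre-incubated 30 min at room temperature on GloSensor-loaded HEK293 cells stably carrying hNpr1 and the pGS-40F cGMP biosensor. Stimulation uses hNppA at 0.1 nM final; luminescence is taken at baseline and 20 min post-agonist.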
* hit, by the source's call; i = inactive; ? = inconclusive; nt = no result given; [ ] = another dose, or the depositor's remark. Only some compounds are listed: those with a hit (about 10% of all), similar ones and a draw of the others. Unless noted, calls come from the whole dose curve; as a rule, active = well fitted curve in the direction sought with a large enough effect; inconclusive = small, poorly fitted or top-dose-only effect, or another doubt; inactive = no such curve, though single readings can be large; an effect the other way counts as inactive or inconclusive. % is set by controls: 0 for no effect and ±100 for the full control effect; potency is the fitted concentration of half-maximal effect.

SMILES | GPT2 inh | FLuc inh | NIH3T3 tox | HEK cytotox | hNpr1 antagonist
O=C(c1ccco1)N1CC(c2nnc(-c3ccncc3)o2)C2(CCOCC2)C1 (stereo unspecified) | i | i | i | i | -4.4%
O=C(NC1CCCc2c1[nH]c1c(Cl)cccc21)c1n[nH]c2c1CCC2 (stereo unspecified) | i | i | 28.2µM* | ? | -18.0%
CSc1ccc(-c2cccc(CN3CCC(NC(=O)Nc4ccccc4)CC3)c2)cc1 | nt | nt | 14.1µM* | ? | nt
COc1ccc(CN2CC3(CCN(S(=O)(=O)c4ccc(F)cc4)CC3)C2=O)cc1 | i | i | -23.0% | 89.1µM* | -3.9%
O=C(c1ccccc1)N1CCC2(CC1)CC(=O)N(c1ccccc1)c1ccccc1O2 | 2.1% | i | -1.7% | -16.3% | 22.4%
CN(c1ccccc1)c1ccc2nnc(-c3cc(C(=O)N4CC(O)C4)ccn3)n2n1 | -2.6%[88.5 µM] | i | 100µM* | ? | 3.6%[70.6 µM]
O=C(c1ccc2cc[nH]c2c1)N1CCC(N2CC(OCC3CC3)C23CCCCC3)CC1 (stereo unspecified) | ? | i | ? | 50.1µM* | 1.8%
Cc1nc2c(OCC(=O)c3ccccc3)cccn2c(=O)c1-c1cc(C)n(-c2ccccc2)n1 | i | 39.8µM* | -25.9% | ? | -11.7%
COc1ccc(C(=O)N2CCC(Oc3ccc(-c4noc(-c5ccccc5)n4)cc3)C2)cn1 (stereo unspecified) | -16.9% | ? | -21.9% | -25.2% | 11.2µM*
COC(=O)[C@@H]1Cc2c([nH]c3ccccc23)[C@@H]2C[C@@H](NCCCn3ccnc3)C[C@@H](c3ccc(F)c(F)c3)N12 | -0.4% | i | 28.2µM* | 25.1µM* | 6.2%
CC1(c2noc(-c3ccccn3)n2)CCN(C(=O)CCc2nc3ccc(Cl)cc3[nH]2)CC1 | 4.2% | i | ? | 50.1µM* | -15.8%
Cc1ccc(CNC(=O)CCc2nc(C3CCCN3C(=O)c3ccccc3)no2)o1 (stereo unspecified) | i | i | -7.4% | -3.8% | -2.3%
CN(Cc1ccccc1C(F)(F)F)C(=O)c1ccccc1 | 0.6%[88.5 µM] | i | -15.7%[138 µM] | ? | 22.6%[70.6 µM]
CCN1C(=O)C2CC3(CCN(Cc4cccc(OC(F)(F)F)c4)CC3)CN2C1=O (stereo unspecified) | 1.0% | i | ? | 39.8µM* | -21.4%
CC1=C[C@@H](CNC(=O)COc2ccccc2)[C@H](C(C)C)C[C@H]1CC(=O)NCCN1CCOCC1 | 0.8% | i | -19.7% | -17.7% | -2.2%
O=c1cc(-c2ccncc2)oc2c(-c3cccc(O)c3)nccc12 | 4.2%[88.5 µM] | i | 22.4µM* | ? | 3.1%[70.6 µM]
Cc1nc(CN2CC3(CCN(C)C3)c3cc(C(=O)NCCc4ccccc4)ccc32)cs1 (stereo unspecified) | 3.4% | i | ? | 79.4µM* | 0.4%
CCOC(=O)C(Cc1cccc(N2CCN([S+](=O)([O-])c3c(Cl)cccc3Cl)CC2)c1)OC (stereo unspecified) | nt | nt | ? | 20µM* | nt
C=CCNC(=O)Nc1nc2c(s1)C[C@]1(C)CC[C@@H]3[C@H](OC(=O)[C@H]3C)[C@H]1[C@@H]2C | -20.6%[88.5 µM] | 15.8µM* | -10.1%[174 µM] | ? | -18.7%[70.6 µM]
Cc1ccc(CN(C(=O)c2ccco2)c2ccc(CC(=O)N(C)Cc3ccccc3)cc2)cc1 | -2.5% | i | ? | 31.6µM* | -20.3%
O=C(NC1CCN(c2cc(-c3ccc(Cl)cc3)[nH]n2)C1)c1ccccc1Br (stereo unspecified) | -26.9% | i | 35.5µM* | 28.2µM* | ?
COc1cc(F)cc(-c2ncc3c(n2)OCCN(c2cccc(C(F)(F)F)c2)C3=O)c1 | 1.9%[88.5 µM] | 3.16µM* | ? | -14.5%[172 µM] | -9.4%[70.6 µM]
O=C(c1ccc[nH]1)N1CCCC(n2cc(-c3nc(-c4ccccc4)no3)nn2)C1 (stereo unspecified) | i | ? | ? | ? | ?
CNC(=O)CCn1ncc2cc(OC3CCc4cccc(-c5ccccc5F)c43)ccc21 (stereo unspecified) | 3.1%[88.5 µM] | i | 50.1µM* | ? | ?
COC(=O)[C@@H]1Cc2c([nH]c3ccccc23)[C@H]2C[C@@H](NCc3cccnc3)C[C@@H](c3ccc(OC(F)(F)F)cc3)N21 | -8.2% | i | 31.6µM* | 28.2µM* | 6.4%
SMILES | GPT2 inh | FLuc inh | NIH3T3 tox | HEK cytotox | hNpr1 antagonist
COCCc1nncn1C1CCN(S(=O)(=O)c2ccc(OC)cc2)CC1 | i | i | -4.7% | 4.2% | -3.3%
O=C1Nc2ccc(-c3ccccc3)cc2C(=O)N2CCN(C(=O)c3ccccc3)C[C@H]12 | ? | i | ? | 89.1µM* | -12.6%[70.6 µM]
Cc1ccc(C(=O)N2CC(N3C(=O)c4c(c(C)nn4-c4ccccc4)C3C)C2)cc1 (stereo unspecified) | nt | nt | -28.0% | -18.7% | nt
CN(Cc1ccc(F)cc1)c1ccc2ncc(Nc3ccc4c(c3)OCCO4)n2n1 | i | i | ? | 39.8µM* | -19.1%[70.6 µM]
COc1cccc(CNC(=O)CNC(=O)c2ccc(-c3cccc(C(F)(F)F)c3)cc2)c1 | i | nt | -0.9% | 0.9% | nt
O=C(NCCc1ccccc1F)c1ccc2nc(-c3ccccn3)oc2c1 | i | nt | ? | ? | nt
COc1ccc2[nH]c3c(c2c1)CCNC31CCN(C(=O)c2ocnc2C)CC1 | i | i | ? | ? | 2.1%
Cc1nc(N2CCN(C(=O)c3c(F)cccc3Cl)CC2)cc(C(F)(F)F)n1 | i | i | -23.3% | -20.8% | -1.9%
C=C(C)[C@@H]1CC[C@]2(C)CC[C@]3(C)C(CCC4[C@@]5(C)CC[C@H](O)C(C)(C)C5CC[C@]43C)C12 (stereo partly specified) | -7.7%[27.3 µM] | nt | nt | nt | nt
O=C1COc2ccc(-c3cccc(O)c3)nc2CN1Cc1ccc(C(F)(F)F)cc1 | -3.1%[88.5 µM] | i | ? | ? | -17.7%[70.6 µM]
Cc1ccc(-c2noc([C@@H]3C[C@H](NS(=O)(=O)c4ccc(C)cc4)CN3C)n2)cc1 | ? | 22.4µM* | 89.1µM* | 70.8µM* | ?
COc1ccc(OCC2CCCN(C(=O)c3cn(C4CCCCC4)nn3)C2)cc1 (stereo unspecified) | ? | 31.6µM* | ? | ? | -3.4%
O=C1Nc2ccc(-c3cccc(C(F)(F)F)c3)cc2C(=O)N2CCN(C(=O)C3CCCC3)C[C@@H]12 | -14.0% | i | ? | 39.8µM* | -2.7%
CC1=C[C@@H](CNC(=O)CC(C)(C)CC(=O)O)[C@H](C(C)C)C[C@H]1Cc1nc2c(C)cccc2[nH]1 | ? | i | -17.9% | -9.7% | 1.8%
Cn1cc(CNc2ccc(-c3nc(-c4cccc(C(F)(F)F)c4)no3)cn2)cn1 | -40.0%[11.5 µM] | i | ? | 25.1µM* | ?
COc1cc(OC)cc(C(=O)N2CCC3(CC2)N(C)C(=O)CS3(=O)=O)c1 | 0.5% | i | i | 3.8% | -2.4%
O=C1NCCOCCCN(C(=O)Nc2ccc3c(c2)OCCO3)[C@H]2CCCC[C@@H]12 | i | 31.6µM* | 2.3% | 3.2% | -17.6%
COc1ccc(-c2ccc3c(n2)CN(C)C(=O)CO3)cc1 | ? | ? | 100µM* | ? | ?
CC[C@H]1CN(S(=O)(=O)c2c(C)noc2C)CC[C@H]1CC(=O)NCc1cccc2ccccc12 | -2.3% | i | ? | 22.4µM* | -19.3%
